Measured values taken from PubChem BioAssay (NCI).
This is part of a sample that, as a whole, favours compounds with a hit. Of some 83,000 tested, about 20% had one in any assay.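 Percent growth is the endpoint: 0 to 100 indicates growth inhibition (40 means 60% inhibition), 0 means no net growth, and negative values indicate cell death.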 A number with no mark means an inactive call. The source made the active and inactive calls. How the source made its calls: active means growth percent below 10; inactive means the rest.

system: MDA-MB-468 breast; experiment: NCI-60 one-dose screen, 48 h (100 = growth as untreated, 0 = no growth, -100 = all killed); conditions: 10 µM unless noted

| SMILES | growth |
| --- | --- |
| COCCn1cc(-c2csc(-c3cn(C)c4ccc(Br)cc34)n2)c2cccnc21 | 54.8% |
| CCCCCCCCCCCC(=O)[O][Sn]([CH2]CCC)([CH2]CCC)[CH2]CCC | -79.4% (active) |
| Cc1cc(N(CCNc2ccnc3cc(Cl)ccc23)Cc2ccc3c(c2)OCO3)nc(N2CCN(C)CC2)n1 | -59% (active) |
| Clc1ccc(-c2csc(N/N=C/c3nc4ccccc4n3C3CC3)n2)cc1 | 90.1% |
| COc1ccc(-c2nc3sc(C)nn3c2-c2nc3cc(C)c(C)cc3[nH]2)cc1 | 113% |
| CC(=O)c1cccc(Nc2ncnc3ccc(NC(=O)c4ccco4)cc23)c1 | 60.2% |
| O=C(/C=C/c1ccc(Br)cc1)c1ccccc1 | 96.3% |
| O=C(Cn1c(=O)ccn(CCCCCCCCOc2ccc(Br)cc2)c1=O)Nc1ccc(Oc2ccc(Cl)cc2)cc1 | 34.2% |
| O=C(/C=C/c1ccccc1Cl)c1cccc(OCCCCOc2cccc(C(=O)/C=C/c3ccccc3Cl)c2)c1 | 110% |
| Cc1cc(-c2nnc(/C=C/c3ccc4c(c3)OCO4)o2)n[nH]1 | 54% |
| O=C(Cc1ccc(F)c(Cl)c1)Nc1cc(C2(C(F)(F)F)CC2)nn1Cc1ccccc1 | 23.9% |
| CNC(=O)c1cc(Oc2ccc(NC(=O)c3nc(S(C)(=O)=O)sc3-c3ccc(F)cc3)cc2)ccn1 | -4.37% (active) |
| CCOP(=O)(OCC)OC[C@]12CCC(C)(C)C=C1[C@H]1CC[C@@H]3[C@@]4(C)CC[C@H](OP(=O)(OCC)OCC)C(C)(C)[C@@H]4CC[C@@]3(C)[C@]1(C)CC2 | -16.8% (active) |
